Pf growth 96h: Primary qHTS for delayed death inhibitors of the malarial parasite plastid, 96 hour incubation; P. falciparum luciferase reporter growth, 96 h; Potency, µM (series often up to 28.7 µM), for inactives: at the highest dose activity change, negative = inhibition, hits mostly inhibitors; hit rate 6.9% among 320,000; AID 504834, 2011; also: % is scaled to controls: 0 for no effect and ±100 for the full control effect
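Luminescence readout: decreased luciferase signal marks inhibited growth of reporter-expressing P. falciparum in infected red cells (2% hematocrit, 0.05% parasitemia final), exposed to compound two generations (96 h, 37 C, 5% CO2).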
Pf growth 48h: Primary qHTS for delayed death inhibitors of the malarial parasite plastid, 48 hour incubation. P. falciparum luciferase growth in erythrocytes, 48 h. Potency, µM (top dose mostly 28.7 µM), without a hit: at the top dose activity change, negative = inhibition, most hits filed as inhibitors. hit rate 5.9% among 310,000; also: % is scaled to controls: 0 for no effect and ±100 for the full control effect
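Here the parasites carry a stable luciferase gene and grow inside erythrocytes in Albumax-based RPMI medium with compound for one erythrocytic cycle. Activity is scored as loss of luminescent signal.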
NS1 inh: qHTS Assay for Inhibitors of Influenza NS1 Protein Function. AID 2326, 2010. Potency, µM (series often up to 46.1 µM), inactives show at the highest dose activity, positive = more growth. hit rate 0.4% among 270,000; calls by dose curve; also: actives are rising curves; nearly all actives have a fitted effect of over 50% in size
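Recovery from NS1-induced slow growth read by OD600 in budding yeast switched to galactose assay medium (pH 6.0, -URA) at 1:100 dilution. Compound 23 nl per well; the matching strain lacking NS1 serves as control.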
Sm TGR inh: qHTS Assay for the Inhibitors of Schistosoma Mansoni Peroxiredoxins; Schistosoma mansoni thioredoxin glutathione reductase (TGR), Q962Y6; Potency, µM (series often up to 114 µM), for inactives: at the highest dose activity change, negative = inhibition, hits mostly inhibitors; purified TGR, DTNB reduction, TNB absorbance 405 nm; hit rate 3% among 360,000; also: % is scaled to controls: 0 for no effect and ±100 for the full control effect; nearly all actives have a fitted effect of over 60% in size
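Kinetic colorimetric format: TGR-catalysed, NADPH-driven DTNB reduction monitored via TNB absorbance. Enzyme dispensed at 20 nM; compound exposure 15 min at room temperature before reaction start.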
AMA1 RON2 block: qHTS for Inhibitors of AMA1-RON; Towards Development of Antimalarial Drug Lead: Primary Screen. Plasmodium falciparum AMA1 (3D7) - RON2 peptide interaction. AlphaScreen AMA1-biotinylated RON2 peptide binding. Potency, µM (series often up to 58.2 µM), for the others: at the top dose activity change, negative = inhibition, actives largely listed as inhibitors. hit rate 0.2% among 360,000. AID 720542, 2013;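 also: 0% = vehicle wells and -100% = peptide control; nearly all actives have a fitted effect of over 45% in size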
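AMA1 (3D7) with his tag at 25 nM final met compounds first, then biotinylated RON2 peptide at 25 nM; detection used donor plus acceptor beads, 10 µg/mL apiece, read by AlphaScreen after 30 min at room temperature.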
Active calls of the source: *; i = inactive; ? = inconclusive; · = no result shown; [ ] = another dose, or the depositor's remark. Rows were chosen to be rich in hits. Some 11% of all compounds tested hit in one or more screens of this group. Unless noted, calls follow the shape of the dose curve; as a rule, active = well fitted curve in the direction sought with a large enough effect; inconclusive = small, poorly fitted or top-dose-only effect, or another doubt; inactive = no such curve, though single readings can be large; an effect the other way counts as inactive or inconclusive. Potency is read from the fitted curve at half-maximal effect.

SMILES	Pf growth 96h	Pf growth 48h	NS1 inh	Sm TGR inh	AMA1 RON2 block
Cc1cc(C)n2nc(C(=O)OCC(=O)Nc3ccc(F)cc3F)nc2n1	72%	-6%	·	-3%	-1%
Cc1cc(C(=O)CCC(=O)N2CCN(S(=O)(=O)c3ccccc3)CC2)c(C)s1	?	?	·	-2%	-2%
Cc1ccc(CN2CCN(Cc3ccon3)CC2CCO)cc1 (stereo unspecified)	10µM*	-2%	3%	2%	5%
COc1ccc(CN(C(=O)c2snc(C(N)=O)c2N)C(C(=O)NC(C)(C)C)c2ccco2)cc1 (stereo unspecified)	9.3µM*	?	-7%	?	-12%
CCC(=O)N(CCC1(C(C)C)CCOC(C)(C)C1)C(C)c1cccs1 (stereo unspecified)	?	?	-3%	3%	2%
COc1ccc(OC)c(CN2CCN(C(=O)CNC(=O)c3ccccc3F)CC2)c1	·	·	·	·	-13%
CCN(CC)c1ccc(Nc2cc3n(c(=O)n2)CCc2cc(OC)c(OC)cc2-3)cc1	10µM*	?	-4%	-32%	?
O=[N+]([O-])c1ccc(O)c(/C=N/n2cnc3ccccc32)c1	?	-19%	-4%	-13%	-4%
CS(=O)(=O)c1ccc(-c2sc3cc4c(cc3c2C(=O)NN2CCOCC2)OCO4)cc1	·	·	·	·	-6%
CCOc1ccc(-c2cc3c(=O)n(CC(=O)NCc4ccc(C)cc4)ccn3n2)cc1	·	·	·	-7%	·
O=C(/C=C/c1cc([N+](=O)[O-])ccc1OC(F)F)Nc1cccc(OC(F)F)c1	8.3µM*	?	6%	-3%	0%
c1ccc(Cn2ncc3c(N4CCN(C(c5ccccc5)c5ccccc5)CC4)ncnc32)cc1	6%	?	20%	45µM*	6%
CCC12CN3CC(C)(CN(C1)C3c1c(C)n(C)c3ccccc13)C2=O (stereo unspecified)	·	·	·	-1%	·
COC(=O)c1[nH]c2cc(OC)ccc2c1NC(=O)CCN1CCN(c2ccccc2)CC1	·	-17%	1%	-7%	-16%
O=C(Nc1ccccc1)c1ccc2c(c1)CCN2S(=O)(=O)c1ccccc1	92%	3.7µM*	8%	14%	0%
CCCNC(=O)c1ccc(N2CCC3(CC2)CC(c2ccccc2)=NO3)c(NC(=O)c2ccco2)c1	1.2µM*	?	8%	2%	-1%
Cc1ccc2sc(N3CCN(C(=O)c4ccc([N+](=O)[O-])o4)CC3)nc2c1C	0.74µM*	0.37µM*	·	-2%	-7%
CC1=NN(c2ccccc2)C(=O)C1N=Nc1ccc(S(N)(=O)=O)cc1 (stereo unspecified)	-10%	?	4%	9%	-1%
COc1ccc(C(=O)/C=C/C(=O)N(CC(=O)NCCC(C)C)Cc2cccs2)c(O)c1	6%	?	-34%	2.8µM*	0%
CNC(=O)[C@@]1(Cc2ccccc2)C=C[C@@H](C)N1C(C)=O	·	·	·	·	-1%
Cc1ccc2[nH]c(-c3cccc(F)c3)cc(=O)c2c1	4.1µM*	5.2µM*	-6%	-19%	-4%
Cc1ccc(C(=O)N/N=C\c2ccc([N+](=O)[O-])s2)cn1	0.33µM*	4.1µM*	-5%	?	16%
CCN(C(=O)c1cc2c(Cl)nc3ccc(C)cc3c2s1)c1cc(OC)ccc1OC	·	·	·	1%	·
CC1(C)Cc2c(C#N)c(OCC(=O)c3ccccc3)nc(-c3ccoc3)c2CO1	15%	-9%	15%	-2%	-3%
CCCCC1(C)NC(=O)N(CC(=O)Nc2cc(S(=O)(=O)N3CCOCC3)ccc2Cl)C1=O (stereo unspecified)	3%	-16%	·	-20%	-1%
SMILES	Pf growth 96h	Pf growth 48h	NS1 inh	Sm TGR inh	AMA1 RON2 block
CC1=C(C(=O)Nc2cccnc2)C(c2ccc(C)cc2)n2nc(SCc3ccccc3F)nc2N1 (stereo unspecified)	·	·	·	-26%	·
CN(C)S(=O)(=O)c1ccc(N2CCOCC2)c(C(=O)NCc2ccc3c(c2)OCO3)c1	-5%	-10%	·	0%	3%
O=C(O)c1cccc(NC(=S)NC(=O)c2ccc3ccccc3c2)c1	?	190%	-6%	25µM*	66%
Cc1ccc(OCC(=O)Nc2ccc(S(=O)(=O)N3CCOCC3)cc2)c(C)c1	20%	?	10%	4%	-7%
CCOC(=O)c1[nH]c2ccc(OC)cc2c1NC(=O)CN1CCN(c2ccccn2)CC1	-19%	-14%	5%	-22%	·
Cc1ccccc1C1c2[nH]c3ccccc3c2CCN1C(=O)c1ccc(=O)n(C)n1 (stereo unspecified)	13µM*	?	12%	-10%	0%
O=C(NC1CCN(Cc2ccccc2)CC1)c1ccc(Cn2c(=O)c3ccccc3n(Cc3ccc(F)cc3)c2=O)cc1	·	·	·	0%	·
CC(=O)N(Cc1cccnc1)c1nc2c(C)c(C)ccc2s1	·	·	·	-2%	·
CCOc1ccc(N2CSC3=C(C#N)C(c4ccco4)CC(=O)N3C2)cc1 (stereo unspecified)	?	·	19%	25µM*	-5%
COc1cccc(C(=O)Nc2ccc3nc(N4CCOCC4)cc(C)c3c2)c1	0.47µM*	15µM*	-91%	4%	-3%
Clc1cccc(-c2nnc(CN3CCN(c4ccccn4)CC3)o2)c1	·	·	·	-3%	·
COc1ccc(N2CC(C(=O)N[C@@H](C)C(=O)NC3CCCCC3)CC2=O)cc1 (stereo partly specified)	18%	20%	-3%	0%	-1%
Cc1ccc(NC(=O)CSc2nc3ccccc3c(=O)n2CC2CCCO2)cc1 (stereo unspecified)	?	-13%	12%	-20%	19%
Cc1ccc(OCc2cc(C(=O)N3CCCCCCC3)no2)cc1C	1.7µM*	14%	0%	-3%	-1%
COc1ccc(S(=O)(=O)N2CCOCC2)cc1NC(=O)c1c(-c2ccccc2)noc1C	10µM*	?	·	1%	-12%
Cn1nc(C(=O)OCC(=O)NC2CCS(=O)(=O)C2)c2ccccc2c1=O (stereo unspecified)	3%	35%	·	-5%	-6%
CS/C(N)=N/S(=O)(=O)c1ccc(NC(C)=O)cc1	51%	4%	3%	5%	-10%
CCCCN(C(=O)CCC(=O)Nc1cc(C)on1)C(C(=O)NC1CCCC1)c1ccc(OCC)cc1 (stereo unspecified)	10%	?	4%	8%	-3%
COc1cc(CN2CCCC(N3CCN(c4ccc(F)cc4)CC3)C2)ccc1F (stereo unspecified)	0.66µM*	2.1µM*	?	11%	-15%
O=C(COC(=O)c1cc(-c2cccs2)nc2ccccc12)NCc1ccco1	9%	5%	2%	40µM*	14%
O=c1[nH]c(=O)n(Cc2ccco2)c2c1C(C(F)(F)F)(C(F)(F)F)N=C(CCc1ccccc1)N2	2.3µM*	?	4%	-18%	-4%
COc1ccc(O)c(-c2cc(-c3cccc(Br)c3)n[nH]2)c1	?	·	-149%	2%[11.4 µM]	0%
CC1=CC(c2ccc(Cl)cc2)n2nc(NS(=O)(=O)c3ccc(C)cc3)nc2N1 (stereo unspecified)	11%	4%	10%	32µM*	0%

High-throughput results from PubChem.
